TSHR agonist = agonists of human thyroid stimulating hormone receptor | AID 926 | 0.48% of 73,000 active | Potency, µM (series often up to 57.1 µM), without a hit: top-dose activation, usual class: activators | HEK293-CNG-TSHR cells (CNG channel as cAMP sensor), membrane potential dye, cAMP; active = well fitted activation curve with a large enough effect in the main read-out, with a control signal flat, not every such curve was filed as active; inconclusive = small, poorly fitted or top-dose-only effect, or a change in a side signal; inactive = no such curve, though single readings can be large or run the other way; % of control where 0% means no effect;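 note: the control signal comes from parental cells without the receptor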
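cAMP rise detected as CNG-channel membrane depolarization by fluorescent dye (emission 590 nm), 30 min after compound, following 60 min dye loading containing 100 uM RO 20-1724 at room temperature. Cells: TSHR/CNG HEK 293, with parental CNG HEK 293 as control.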
15-hLO inh = inhibitors of human 15-lipoxygenase (ALOX15); Potency, µM (doses to about 57.1 µM), inactives show at the highest dose activity change, negative = inhibition, actives largely listed as inhibitors; 1.4% of 74,000 active; P16050; purified 15hLO-1, xylenol orange hydroperoxide absorbance; note: % is set by controls: 0 for no effect and ±100 for the full control effect; nearly all actives have a fitted effect of over 55% in size
Target sequence (P16050 whole entry, looked up): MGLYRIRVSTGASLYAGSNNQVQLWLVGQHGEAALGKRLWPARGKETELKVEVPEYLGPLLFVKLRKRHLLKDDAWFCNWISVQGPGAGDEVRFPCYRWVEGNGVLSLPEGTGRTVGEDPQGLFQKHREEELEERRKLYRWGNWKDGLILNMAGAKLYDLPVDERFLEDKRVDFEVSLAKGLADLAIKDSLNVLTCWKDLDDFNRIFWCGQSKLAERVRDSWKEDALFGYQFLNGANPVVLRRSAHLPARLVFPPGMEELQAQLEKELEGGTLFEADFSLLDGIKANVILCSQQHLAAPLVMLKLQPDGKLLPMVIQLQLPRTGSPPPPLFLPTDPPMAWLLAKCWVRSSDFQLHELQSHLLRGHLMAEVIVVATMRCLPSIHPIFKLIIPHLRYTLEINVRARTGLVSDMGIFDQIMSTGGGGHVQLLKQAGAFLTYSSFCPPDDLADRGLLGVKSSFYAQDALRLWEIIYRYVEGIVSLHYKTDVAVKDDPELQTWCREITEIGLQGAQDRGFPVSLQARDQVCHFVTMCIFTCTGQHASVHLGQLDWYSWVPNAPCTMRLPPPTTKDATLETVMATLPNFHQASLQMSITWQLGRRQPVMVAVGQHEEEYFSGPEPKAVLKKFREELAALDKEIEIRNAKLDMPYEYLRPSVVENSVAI
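40 nM 15hLO-1 + cpd, 15 min RT; start w/ 50 uM AA (final), 6 min RT; stop/detect w/ 200 uM XO + 300 uM Fe(II) in 50 mM H2SO4, 30 min; A573/A405. Buffer 25 mM Hepes pH 7.5, 0.01% Triton X-100. No-enzyme wells as negative control.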
Tau fil binding = binders of human tau filaments. 2% of 71,000 active. Potency, µM (highest dose often 57.1 µM), inactives show top-dose activity change, negative = inhibition. AID 596. recombinant tau filaments, thioflavin S fluorescence, 15 h; filaments grown with octadecylsulfate alongside compound. P10636;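 note: % is set by controls: 0 for no effect and ±100 for the full control effect; actives lower thioflavin S fluorescence by blocking filaments or displacing dye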
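Recombinant tau protein (human, 1 uM final) plus 30 uM ODS in HEPES pH 7.4 with NaCl, DTT and thioflavine S. Compound present from the start; fluorescence at 510 nm after 15 h, 37 C.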
FLuc inh = inhibitors of firefly luciferase | purified firefly luciferase, luminescence, 8 min | Potency, µM (titrated, usually from 57.1 µM), without a hit: top-dose activity change, negative = inhibition, actives largely listed as inhibitors | 2.2% of 72,000 active; note: % is set by controls: 0 for no effect and ±100 for the full control effect; nearly all actives have a fitted effect of over 40% in size
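Luminescence read-out after 8 min at room temperature; enzyme reaction used luciferin plus 10 uM ATP (linear range) in imidazole buffer pH 7.2 with KCl, MgCl2, Tween 20 and BSA. Each sample was run as a titration.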
Bst PK mod = alters activity of Bacillus stearothermophilus pyruvate kinase; purified pyruvate kinase, luminescence ATP production; ribose 5-phosphate activator present at AC10; Potency, µM; 1.2% of 51,000 active; AID 361; in the data active = potency below about 11 µM; inconclusive = mostly about 12 µM to 25 µM;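 the screen sought inhibitors and activators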;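 note: scaled between full activation by ribose 5 phosphate and full inhibition by luteolin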
HEK293 cAMP cs = raises cAMP in parental HEK293 cells, TSHR agonist counter-screen | parental HEK293 CNG cAMP sensor, membrane potential fluorescence | Potency, µM (highest dose often 57.1 µM), for inactives: at the highest dose activation, actives largely listed as activators | 2.5% of 73,000 active | AID 938; note: % of control where 0% means no effect; nearly all actives have a fitted effect of over 55% in size
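Parental HEK 293 cells stably expressing a modified CNG channel (no TSHR) report cAMP rise as membrane depolarization. Membrane potential dye with 100 uM RO 20-1724 was loaded for 60 min at room temperature, then compound added for 30 min; fluorescence read at 590 nm.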
* = called active by the depositor; i = inactive; ? = inconclusive; · = not tested or not shown; [ ] = another dose, or the depositor's remark. An excerpt weighted towards active compounds, which were near 7.8% of everything screened. Unless noted, calls come from the whole dose curve; as a rule, active = well fitted curve in the direction sought with a large enough effect; inconclusive = small, poorly fitted or top-dose-only effect, or another doubt; inactive = no such curve, though single readings can be large; an effect the other way counts as inactive or inconclusive. Potency is the fitted concentration of half-maximal effect.

SMILES	TSHR agonist	15-hLO inh	Tau fil binding	FLuc inh	Bst PK mod	HEK293 cAMP cs
CCCOc1ccc2[nH]cc(C3=CCNCC3)c2n1	-5%	?	?	13µM*	·	2%
Nc1c(C(=O)NCCN2CCOCC2)c2nc3ccccc3nc2n1Cc1ccco1	-1%	13µM*	i	-1%	·	21%
CSC([N-]/N=C/c1cccc(C)n1)=[S]=[Cu].CS[C@H]([S-])[N-]/N=C/c1cccc(C)n1	-7%[11.4 µM]	?	?	-3%[11.4 µM]	·	-2%[11.4 µM]
N=C(N)c1c(O)n(C2CCCCC2)c(=O)n(C2CCCCC2)c1=O	-4%	-18%	16µM*	0%	>57	27%
C[C@@H]1[C@H]2C=C[C@@H]1[C@@H](c1c3ccc(=O)c(O)c-3oc3c(O)c(O)ccc13)[C@@H]2C(=O)O	7%[11.4 µM]	?	?	-4%[11.4 µM]	·	2%[11.4 µM]
CCCN1CCc2cc(O)cc3c2[C@H]1Cc1ccc(O)c(O)c1-3	4%	8%	25µM*	-11%	·	-6%
C[C@@H](Cc1ccc(Cl)cc1Cl)NO	1%[11.4 µM]	?	7%[11.4 µM]	1%[11.4 µM]	·	-3%[11.4 µM]
C=C(C)[C@@H]1CN[C@H](C(=O)O)[C@H]1CC(=O)O	?	·	-1%	0%	·	?
CN1CCC2(CC1)CCN(C(=O)c1ccco1)CC2	6%	1%	13%	0%[11.4 µM]	·	14%
COc1ccc(C[C@@H]2NC[C@H](O)[C@H]2OC(C)=O)cc1	0%	·	?	1%[11.4 µM]	·	1%
O=C1NCN(c2ccccc2)C12CCN(C[C@H]1COc3ccccc3O1)CC2	?	2%	-16%	2%	·	?
CC1CCCCN1CC(=O)c1ccc2cc[nH]c2c1 (stereo unspecified)	-1%	-21%	25µM*	-9%	·	0%
C=C[C@@H]1C[C@@]1(C)[C@@H](NP(=O)(c1ccccc1)c1ccccc1)c1ccccc1	?	-8%	-1%	·	·	5µM*
c1ccc2ncccc2c1	3%	8%	-5%	·	·	0%
Nc1ccc(-c2ccc(N)c(O)c2)cc1O	-1%	?	5µM*	·	·	26%
C[C@H]1C(=O)O[C@H]2CCN3CC=C(COC(=O)[C@](C)(O)[C@@]1(C)O)[C@H]23	0%	·	0%	-3%[11.4 µM]	·	-3%
CN1[C@@H]2CC(OC(=O)[C@@H](CO)c3ccccc3)C[C@H]1[C@H]1O[C@H]12 (stereo partly specified)	·	9%	-2%	2%	·	-7%
CSc1nc2ccccc2n1C(=O)Oc1ccccc1	?	-7%	3%	-1%	>57	25µM*
CCCN(CCC)[C@@H]1CCc2c(OC)cccc2[C@@H]1C	?	7%[25.6 µM]	-29%	0%	·	32µM*
C1=C(c2c[nH]c3ccccc23)CCNC1	-2%	?	-18%	-2%	·	-2%
CCCN1CCC[C@H](c2cccc(C#N)c2)C1	?	-2%	5%	-1%	·	?
COC(=O)[C@]1(C)C[C@H]1[C@H](NP(=O)(c1ccccc1)c1ccccc1)c1ccccc1	?	4%	0%	·	·	?
O=c1cccc2n1C[C@H]1C[C@@H]2CN(CCO)C1	0%	·	13%	1%[11.4 µM]	·	-1%
CC[C@@]12CCCN3CC[C@@]4(c5ccc(OC)c(O)c5N(C(C)=O)[C@H]4CC1)[C@H]32	4%	·	32%	3%[11.4 µM]	·	5%
COc1ccc2c(c1)[C@]13CCCC[C@@H]1[C@H](C2)NCC3	?	15%	-10%	2%	·	?
SMILES	TSHR agonist	15-hLO inh	Tau fil binding	FLuc inh	Bst PK mod	HEK293 cAMP cs
C=C(CC1(C(C)NP(=O)(c2ccccc2)c2ccccc2)CC1)c1ccccc1 (stereo unspecified)	?	·	9%	·	·	16µM*
CCOc1ccc2[nH]c(=O)c(CN(CCO)C3(c4nnnn4C4CCCCC4)CCCCC3)cc2c1	?	?	9%	-1%	>57	25µM*
CN(c1ccccc1)S(=O)(=O)c1cccc(C(=O)N2CCN(c3ccccn3)CC2)c1	?	3%	14%	4%	>57	16µM*
Cc1onc(-c2ccccc2Cl)c1C(=O)NCc1ccccn1	?	-7%	8%	0%	>57	?
O=CN1C[C@H]2C[C@@H](C1)c1cccc(=O)n1C2	-1%	·	-20%	1%[11.4 µM]	·	-4%
C[C@@]12CCC[C@](C)(C(=O)O)[C@@H]1CCc1ccc(O)cc12	-2%	·	?	1%[11.4 µM]	·	4%
N[C@H](CCl)C(=O)O	3%	-18%	5%	0%	·	12%
CC[C@H]1CN2CC[C@@H]1C[C@@H]2[C@H](O)c1ccnc2ccccc12	1%	·	12%	2%[11.4 µM]	·	0%
CC(C)(C)NCc1cccn1-c1sc2c(c1C#N)CCCC2	?	?	2%	1%	·	25µM*
CCCCCCCCOC(=O)c1ccccc1C(=O)OCCCCCCCC	-2%	-3%	-5%	·	·	13%
COCc1cc(C)c(C#N)c(=S)[nH]1	1%[11.4 µM]	1.6µM*	3%	0%	>57	5%
C=CCOC(=O)COc1cc(C)cc2oc(=O)c3c(c12)CCC3	?	3%	81%	-2%	·	5µM*
O=C(c1ccco1)N1CCN(Cc2ccccc2C(F)(F)F)CC1	?	-17%[11.4 µM]	?	-1%	·	4µM*
CC(C)(O)[C@H]1[C@H]2OC(=O)[C@@H]1[C@]1(O)C[C@H]3O[C@]34C(=O)O[C@H]2[C@]14C (tested in a mixture with another compound)	9%	11%	-7%	0%	·	5%
CN1CCN(c2ccc(N)c(N3CCN(C)CC3)c2)CC1	1%	-7%	20µM*	-7%	>57	-2%
CN(C)c1ccc(P(=S)(N(C)C)N(C)C)cc1	3%[11.4 µM]	-1%	2%	-2%	>57	22%
C[C@H](N)c1cccc(Cl)c1Cl	2%	6%	-11%	-2%	·	8%
Nc1ccccc1C(=O)OCCOc1ccccc1	17%	-2%	-17%	13µM*	?	19%
C=CCN1C[C@H](C)N([C@H](c2ccc(C(=O)N(CC)CC)cc2)c2cccc(O)c2)C[C@H]1C	25%	-1%[25.6 µM]	40µM*	4%	·	13%
c1ccc(N2CC3(CCNCC3)C2)cc1	?	-5%	-2%	1%[11.4 µM]	·	10µM*
O=C(NC(=O)c1c(F)cccc1F)Nc1cc(Cl)c(OC(F)(F)C(F)C(F)(F)F)cc1Cl (stereo unspecified)	·	16µM*	·	·	·	·

Compound activity (PubChem)
